WNV NS2B-NS3 inh: blocks West Nile virus NS2B-NS3 protease activity | P06935 | WNV NS2B-NS3 protease, fluorogenic substrate Ex360/Em465; stronger effect = lower value | z-score (test concentration not listed) | 0.18% of 65,000 active | AID 577; in the data active = z-score below about -3
CatB inh: blocks human cathepsin B protease activity; inhibition, %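 (tested at 10 µM)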; 0.1% of 63,000 active; AID 453; purified cathepsin B, fluorogenic substrate, fluorescence; in the data active = inhibition above about 21%;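 also: 0% = enzyme with no compound and 100% = no enzyme blank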
CatB mixtures: inhibitors of human cathepsin B in compound mixtures; P07858; Purified cathepsin B, AMC dipeptide fluorescence; inhibition, %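 (ten-compound pools at 5 µM per compound and 50 µM total)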; 0.06% of 62,000 active; in the data active = inhibition above about 22%, passing the limit was not always enough;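 also: 0% = enzyme without compound and 100% = no enzyme blank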
CatS block: blocks human cathepsin S protease activity; P25774; recombinant cathepsin S, AMC dipeptide fluorescence, pooled mixtures; inhibition, %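 (tested at 5 µM per compound within 10-compound mixtures)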; 0.06% of 62,000 active; AID 501; in the data active = inhibition above about 32%, passing the limit was not always enough;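 also: 0% = enzyme without compound and 100% = blank without enzyme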
Target sequence (P25774 115-331 limits assumed): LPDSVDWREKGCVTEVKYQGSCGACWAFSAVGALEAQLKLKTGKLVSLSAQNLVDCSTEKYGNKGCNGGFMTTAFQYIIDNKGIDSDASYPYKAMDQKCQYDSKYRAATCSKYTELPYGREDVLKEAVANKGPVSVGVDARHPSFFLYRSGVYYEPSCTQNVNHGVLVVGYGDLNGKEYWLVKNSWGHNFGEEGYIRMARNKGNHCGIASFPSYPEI
CatL block: inhibitors of human cathepsin L; P07711; purified cathepsin L, fluorogenic substrate, fluorescence; inhibition, %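 (tested at 10 µM)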; 0.17% of 58,000 active; AID 460; in the data active = inhibition above about 45%;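 also: 0% = enzyme with no compound and 100% = no enzyme blank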
Her2 expr inh: lowers expression of human Her2 kinase; P04626; SKBR-3 HER2 protein level, AlphaScreen, 18-24 h; stronger effect = lower value; HER2 level % of control, % at 10 µM; 0.69% of 65,000 active; AID 645;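 active = HER2 level under 5% of the carrier-only control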;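 also: 100% = DMSO carrier and 0% = 500 nM PU-H71 HSP90 inhibitor; lower value means stronger loss of Her2 protein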
* marks the source's active call; other numbers are inactive results; . = not tested or not shown; ! = not active in a repeat. Sampled rows, rich in hits. Any-hit rate of the full collection: about 1.1%.

SMILES	WNV NS2B-NS3 inh	CatB inh	CatB mixtures	CatS block	CatL block	Her2 expr inh
O=C(OC1CCCCC1)c1ccc2c(c1)C1C=CCC1C(C(=O)O)N2 (stereo not drawn)	-5.6*	3	-3	-7	16	93
CCOc1ccc(-c2[nH]ncc2Oc2ccccc2OCC)c(O)c1	0.45	14	-4	-3	20	-18*
CN(C)/C=C1/Sc2ccccc2C1=O	-4.1*	-5	-7	5	.	167
CCOC(=O)c1ccc(N=Cc2nc(-c3ccccc3)oc2OC(C)=O)cc1	0.49	9	3	19	5	81
O=C(c1n[nH]c(=O)c2ccccc12)N1CCN(c2ccccc2)CC1	0.51	3	-4	4	8	-20*
CCn1c(Cc2ccccc2)nnc1SCC(=O)OC(C)C	0.98	1	8	0	-5	79
CCNC(=O)Nn1c(C)nnc1C	0.64	2	.	.	9	112
Nc1nonc1-c1nc2ccccc2[nH]1	1.6	18	52*	2	41	45
CN1CC2=Cc3ccccc3OC23Oc2ccccc2C=C3C1	-0.56	1	-2	1	.	-7.0*
CNCCCN1c2ccccc2CCc2ccccc21	-6.7*!	0	-1	10	28	46
CCOC(=O)/C=C/S(=O)(=O)c1ccc(NC(C)=O)cc1	2.2	-3	-6	4	12	-22*
COC(=O)c1[nH]c(C)c(/C(O)=C2\C(=O)C(=O)N(CCN3CCOCC3)C2c2cccnc2)c1C (stereo not drawn)	-0.22	1	.	.	1	101
C=CCn1c(SCc2nc3ccccc3c(=O)[nH]2)nnc1-c1cc2cc(Cl)ccc2o1	0.98	1	-1	3	10	3.3*
Cn1cccc1Cc1nnc(SCC(=O)NC2CCCC2)n1CCc1ccccc1	1.2	1	4	4	.	88
C=CCc1cccc2cc(C(=O)NC)c(=O)oc12	-0.03	-3	2	-7	-1	-18*
COc1cccc(OC)c1OCCCc1c(C)n[nH]c1C	1.1	6	-6	8	8	116
Cc1ccc(S(=O)(=O)n2nc(OC(=O)C3CCCCC3)cc2N)cc1	0.97	0	-3	-7	-7	85
CCOC(=O)C(C)Oc1cccc2c(=O)n(CC(=O)NCc3ccc4c(c3)OCO4)ccc12 (stereo not drawn)	0.87	2	-1	4	11	74
COc1cc2c(C#N)c(N3CCN(c4ccccc4OC)CC3)nc(N)c2c(N)n1	-0.36	0	5	0	-225	-4.0*
Cc1c(NC(=O)c2cccc(F)c2)c(=O)n(-c2ccccc2)n1C	0.27	4	3	10	7	-26*
CCOC(=O)C(CC(=O)O)N1CCCCC1 (stereo not drawn)	-3.1*	8	.	.	11	148
CCOc1cccc(-c2nn3c(-c4ccco4)nnc3s2)c1	-1.2	20	.	.	20	74
COCCOC(=O)c1c(C)n(C)c2ccc(OC(=O)c3cccs3)cc12	0.45	-7	-3	-4	6	28
Cc1ccc(-c2nc3ncccc3o2)cc1NC(=O)c1ccco1	-0.43	5	5	-12	-10	94
Cc1nn2c(-c3ccncc3)nnc2c2ccccc12	-1.8	-5	1	21	4	98
SMILES	WNV NS2B-NS3 inh	CatB inh	CatB mixtures	CatS block	CatL block	Her2 expr inh
CC(Sc1ccc2nnc(-c3ccc(F)cc3)n2n1)C(=O)O (stereo not drawn)	-0.72	9	4	17	54*	75
Cc1ccc(-c2noc(C3CCCN(C(=O)c4c(F)cccc4F)C3)n2)cc1 (stereo not drawn)	-0.83	-1	2	0	9	0.1*
COC(=O)c1sccc1NC(=O)c1ccc(Cl)s1	0.31	1	-2	16	6	4.0*
COc1cccc(-c2nnn(CC(=O)O)n2)c1	0.52	-1	1	23	7	-22*
CCOC(=O)c1c(C)oc2c1c(C=NC1CCS(=O)(=O)C1)c(O)c1ccccc12 (stereo not drawn)	0.67	2	-1	2	8	63
CC(C)CCN1CCNC(=O)C1CC(=O)Nc1ccc(F)cc1 (stereo not drawn)	1.2	9	-2	-9	-1	74
COc1cc(OC)cc(-c2cc3nc4c(c(N5CCN(c6ncccn6)CC5)n3n2)CCCC4)c1	-0.37	-1	7	2	-43	85
COc1ccc(N2CCCn3c2nc2c3c(=O)n(Cc3ccccc3F)c(=O)n2C)cc1	-0.92	0	-2	-9	.	95
